Screens (PubChem)
Compounds with a hit are over-represented: about 19% of the library has one in this group of screens.
ELG1 DNA repair: ELG1-dependent DNA repair inhibition; HEK293T ELG1-luciferase reporter, luminescence, 16 h; DNA damage induced by 5-fluorouridine; Potency, µM (highest dose often 46.1 µM), hits mostly inhibitors; actives 2.3% (n = 330,000); AID 504467; also: nearly all actives have a fitted effect of over 55% in size
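HEK293T cells expressing luciferase-tagged ELG1 (2,000/well) received 5-Fluorouridine plus compound or DMSO for 16 hr at 37 °C. Luciferase was read by ONE-Glo luminescence after 30 min at room temperature.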
DT40 TDP1 no CPT: qHTS for Inhibitors of human tyrosyl-DNA phosphodiesterase 1 (TDP1): qHTS in cells in absence of CPT. AID 686978, 2013. Potency, µM (highest dose often 46.2 µM), usual class: inhibitors. DT40 Tdp1-/- hTDP1 cells, no CPT, ATP luminescence, 48 h. actives 15% (n = 420,000); also: nearly all actives have a fitted effect of over 55% in size
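Chicken DT40 Tdp1-/- cells stably complemented with human TDP1 were seeded at 400 cells/well with DMSO in place of 20 nM camptothecin. After compound pinning, cells grew at least 48 hr at 37 °C; viability read by CellTiter-Glo luminescence.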
IL1B secr inh: inhibitors of inflammasome signaling (IL-1 beta secretion); THP-1 LPS/ATP IL-1B secretion, AlphaLISA, 16 h; active compounds read low; activity change, % at 57.5 µM; actives 4.7% (n = 360,000); in the data active = activity change below about -50%; inconclusive = mostly about -30% to -49%
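THP-1 cells pretreated 1 hr with compounds (up to 57.5 uM final), then stimulated with LPS (250 ng/mL final) plus ATP (1.25 mM final); secreted IL-1B measured by AlphaLISA after 16 hr, decreased signal indicating inhibition.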
HT1080-NT tox: kills 2HG-producing HT-1080-NT fibrosarcoma cells | HT-1080-NT fibrosarcoma viability, CellTiter-Glo ATP luminescence, 48 h | Potency, µM (top dose mostly 46.1 µM), actives largely listed as cytotoxic | actives 1.6% (n = 360,000) | AID 686970;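 also: NT is the 2HG producing partner of a matched IDH1 knockdown line; nearly all actives have a fitted effect of over 55% in size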
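HT-1080-NT; 750 cells/well; 5% FBS RPMI; 48 h compound, 37 degrees C; CellTiter-Glo luminescence; curve fitting and curve-class assignment.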
HT1080 IDH1KD tx: kills HT-1080 cells with IDH1 knockdown; HT-1080 IDH1 knockdown viability, ATP luminescence, 48 h; AID 686971; Potency, µM (highest dose often 46.1 µM), most hits filed as cytotoxic; actives 2% (n = 360,000)
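Viability of IDH1-knockdown HT-1080 fibrosarcoma cells was assessed by CellTiter-Glo after 48 h at 37 °C with titrated compound; concentration-effect curves were classified by fit quality and response size.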
DT40 TDP1 CPT: growth inhibition of DT40 Tdp1-/-;hTDP1 cells with camptothecin (screen for TDP1 inhibitors); Potency, µM (series often up to 46.2 µM), most hits filed as inhibitors; actives 12% (n = 420,000); chicken DT40 Tdp1-/-;hTDP1 cells + 20 nM CPT, ATP luminescence, 48 h; AID 686979; also: nearly all actives have a fitted effect of over 55% in size
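Chicken DT40 Tdp1-/- cells stably complemented with human TDP1 were seeded at 400 cells/well in medium containing 20 nM camptothecin, exposed to pin-transferred compounds, and grown at 37 °C for at least 48 hr. Viability was read as ATP luminescence.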
A number is an active result; [ ] = remark or other dose. Unless noted, calls follow the shape of the dose curve; as a rule, active = well fitted curve in the direction sought with a large enough effect; inconclusive = small, poorly fitted or top-dose-only effect, or another doubt; inactive = no such curve, though single readings can be large; an effect the other way counts as inactive or inconclusive.

How did Cn1c(CCC(=O)Nc2cc(S(C)(=O)=O)ccc2Cl)nc2cc(S(=O)(=O)N3CCOCC3)ccc21 do in these assays?
ELG1 DNA repair: inconclusive; DT40 TDP1 no CPT: inactive; IL1B secr inh: inactive; HT1080-NT tox: inactive; HT1080 IDH1KD tx: inactive; DT40 TDP1 CPT: inactive

How did CCN(CC)CCCNC(=O)c1cc2c(=O)n(CC)c3ccccc3c2s1 do in these assays?
ELG1 DNA repair: inconclusive; DT40 TDP1 no CPT: inconclusive; IL1B secr inh: -57; HT1080-NT tox: inconclusive; HT1080 IDH1KD tx: inconclusive; DT40 TDP1 CPT: inconclusive

Results for CCOC(=O)c1c(NC(=O)CN2CCN(S(=O)(=O)c3cc(Cl)ccc3Cl)CC2)sc(C(=O)N(C)C)c1C ?
DT40 TDP1 no CPT: inconclusive; IL1B secr inh: inactive; HT1080-NT tox: inactive; HT1080 IDH1KD tx: inconclusive; DT40 TDP1 CPT: 16.4µM

Results for COc1ccccc1CNC(=O)c1cc2cc3ccc(Cl)cc3nc2o1 ?
DT40 TDP1 no CPT: inactive; DT40 TDP1 CPT: inactive

What do the screens show for `CC(=O)Oc1c(-c2ccc(Br)o2)oc2ccccc2c1=O`?
ELG1 DNA repair: inactive; DT40 TDP1 no CPT: 15µM; IL1B secr inh: inactive; HT1080-NT tox: inactive; HT1080 IDH1KD tx: inconclusive; DT40 TDP1 CPT: 26µM

What do the screens show for `CCCOc1ccc(CNC(=S)NCc2ccc(OC(C)C)cc2)cc1`?
ELG1 DNA repair: inactive; DT40 TDP1 no CPT: 18µM; IL1B secr inh: inactive; HT1080-NT tox: inactive; HT1080 IDH1KD tx: inactive; DT40 TDP1 CPT: inconclusive

How did CCOC(=O)c1c(CS(=O)(=O)c2ccccc2)n(C)c2cc(Br)c(O)c(CN(C)C)c12 do in these assays?
ELG1 DNA repair: inactive; DT40 TDP1 no CPT: 13µM; IL1B secr inh: inactive; HT1080-NT tox: inactive; HT1080 IDH1KD tx: inactive; DT40 TDP1 CPT: 15µM

Results for Cc1ccc(N(C(=O)Cn2nnc3ccccc32)C(C(=O)NC2CCCCC2)c2cn(C)nc2C)cc1 (centres undefined) ?
ELG1 DNA repair: inconclusive; DT40 TDP1 no CPT: inactive; IL1B secr inh: inactive; HT1080-NT tox: inactive; HT1080 IDH1KD tx: inactive[9.24 µM]; DT40 TDP1 CPT: inconclusive

What do the screens show for `COc1ccc(OC)c(CCNc2ncnc3onc(C)c23)c1`?
DT40 TDP1 no CPT: 5.2µM; DT40 TDP1 CPT: 7.3µM

Results for Cc1ccc(NC(=O)CN2CCCC2c2cccn2C)cc1C (centres undefined) ?
ELG1 DNA repair: inactive; DT40 TDP1 no CPT: inconclusive; IL1B secr inh: inactive; HT1080-NT tox: inactive; HT1080 IDH1KD tx: inactive; DT40 TDP1 CPT: inactive

How did COc1ccc(C(=O)Cn2nc(CNc3ccc(Br)cc3)[n+]3c2CCCCC3)cc1 do in these assays?
ELG1 DNA repair: inactive; DT40 TDP1 no CPT: 2.6µM; IL1B secr inh: -80; HT1080-NT tox: inconclusive; HT1080 IDH1KD tx: inconclusive; DT40 TDP1 CPT: 3.7µM

What do the screens show for `O=C(CN1CCN(C(=O)CNC(=O)c2ccc(N3CCCC3=O)cc2)CC1)Nc1cccc(F)c1`?
DT40 TDP1 no CPT: inactive; IL1B secr inh: inactive; HT1080-NT tox: inactive; HT1080 IDH1KD tx: inactive; DT40 TDP1 CPT: inactive

What do the screens show for `Cc1ccccc1S(=O)(=O)NC(=O)C1(C)CCN1C(=O)c1cccc(F)c1` (centres undefined)?
DT40 TDP1 no CPT: inactive; IL1B secr inh: inactive; HT1080-NT tox: inactive; HT1080 IDH1KD tx: inactive; DT40 TDP1 CPT: inactive

Results for COc1ccccc1CCC(=O)Nc1cc(S(=O)(=O)N2CCOCC2)ccc1N1CCCC1 ?
ELG1 DNA repair: inactive; DT40 TDP1 no CPT: 29µM; IL1B secr inh: inactive; HT1080-NT tox: inactive; HT1080 IDH1KD tx: inactive; DT40 TDP1 CPT: inconclusive

What do the screens show for `Nc1cc2c(cc1Br)-c1c(C(=O)O)cccc1C2O` (centres undefined)?
DT40 TDP1 no CPT: inactive; IL1B secr inh: inactive; HT1080-NT tox: inactive; HT1080 IDH1KD tx: inactive; DT40 TDP1 CPT: inactive

What do the screens show for `COc1cc(-c2cnc3ccccc3c2)cc2c1OCCN(C(=O)CCC(=O)c1ccc(F)cc1)C2`?
DT40 TDP1 no CPT: inactive; DT40 TDP1 CPT: inactive[9.04 µM]

What do the screens show for `COc1ccc(S(=O)(=O)N2CC=C(c3ccccc3)CC2)cc1OC`?
DT40 TDP1 no CPT: 23µM; IL1B secr inh: inactive; HT1080-NT tox: inactive; HT1080 IDH1KD tx: inactive; DT40 TDP1 CPT: inconclusive
